The list is not random: actives were taken first. Their share in the collection is about 0.45%.
GAA inh: qHTS Assay for Inhibitors of Human alpha-Glucosidase as a Potential Chaperone Treatment of Pompe Disease; Lysosomal alpha-glucosidase (Homo sapiens), P10253; purified human GAA, 4-MU-alpha-glucoside fluorescence; Potency, µM (highest dose often 76.9 µM), without a hit: at the top dose activity change, negative = inhibition, actives largely listed as inhibitors; actives 0.005% (n = 200,000); AID 1466, 2008;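 further: potency means the concentration at half of the fitted maximal effect; plate controls were uninhibited enzyme wells for no effect and no-enzyme background for full effect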
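Read-out is 4-methylumbelliferone fluorescence (Ex 365/Em 440 nm) after NaOH/glycine stop at pH 10. Enzyme 4 nM, substrate 400 uM, pH 5.0 citrate buffer, 20 min room temperature; AC50 from Hill-equation concentration-response.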
CXXC DNA block: qHTS Fluorescence Polarization Assay for Inhibitors of MLL CXXC domain - DNA interaction; Potency, µM (highest dose often 115 µM), inactives show at the highest dose activity change, negative = inhibition, hits mostly inhibitors; actives 0.037% (n = 290,000); AID 2662, 2010; MLL-CXXC / FITC-HOXA9 DNA fluorescence polarization; Histone-lysine N-methyltransferase 2A (Homo sapiens), Q03164; active means well fitted inhibition curve with a large enough effect in the polarisation, with a control signal flat, not every such curve was filed as active; inconclusive means small, poorly fitted or top-dose-only effect, or effect the other way, or a change in a side signal; inactive means no such curve, though single readings can be large or run the other way; the % refers to the polarisation; further: potency means the concentration at half of the fitted maximal effect
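Purified MLL-CXXC (added from a 7 uM solution) was preincubated 5 min at ambient with pinned compounds in 50 mM Tris-HCl pH 7.5, 50 mM NaCl, 1 mM DTT, 0.05% BSA. Fluorescein-labeled HOX-A9 DNA (50 nM solution) followed, 30 min, then polarization read.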
GAA spleen mod: qHTS Assay for Inhibitors and Activators of Human alpha-Glucosidase From Spleen Homogenate; human spleen homogenate, 4-MU-alpha-glucoside fluorescence; Lysosomal alpha-glucosidase (Homo sapiens), P10253; Potency, µM (series often up to 79.9 µM), inactives show at the highest dose activity change, negative = inhibition, most hits filed as inhibitors; AID 2112, 2009; actives 0.006% (n = 240,000);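 further: potency means the concentration at half of the fitted maximal effect; 0% = enzyme with vehicle and -100% = no enzyme basal signal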
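Human spleen homogenate (1 ug) with 4-methylumbelliferyl-alpha-D-glucopyranoside (1 mM final) in 50 mM citrate/phosphate pH 5.0, 0.01% Tween-20; 40 min at 37 C. Stopped at pH 10; 4-MU fluorescence Ex 365/Em 440 nm; AC50 by Hill fit.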
Menin MLL FP TR: qHTS Assay for Inhibitors Targeting the Menin-MLL Interaction in MLL Related Leukemias: Competition With Texas Red Labeled MLL-derived Mutant Peptide. O00255. Menin + Texas Red MLL mutant peptide, fluorescence polarization. Potency, µM (doses to about 61.6 µM), for inactives: at the top dose FP activity change, negative = inhibition, most hits filed as inhibitors. actives 0.23% (n = 270,000). AID 1768, 2009; active means well fitted inhibition curve with a large enough effect in the polarisation, with a control signal flat, not every such curve was filed as active; inconclusive means small, poorly fitted or top-dose-only effect, or effect the other way, or a change in a side signal; inactive means no such curve, though single readings can be large or run the other way; the % refers to the polarisation; further: potency means the concentration at half of the fitted maximal effect; % of control where 0% means no effect
Target sequence (O00255 whole entry, looked up): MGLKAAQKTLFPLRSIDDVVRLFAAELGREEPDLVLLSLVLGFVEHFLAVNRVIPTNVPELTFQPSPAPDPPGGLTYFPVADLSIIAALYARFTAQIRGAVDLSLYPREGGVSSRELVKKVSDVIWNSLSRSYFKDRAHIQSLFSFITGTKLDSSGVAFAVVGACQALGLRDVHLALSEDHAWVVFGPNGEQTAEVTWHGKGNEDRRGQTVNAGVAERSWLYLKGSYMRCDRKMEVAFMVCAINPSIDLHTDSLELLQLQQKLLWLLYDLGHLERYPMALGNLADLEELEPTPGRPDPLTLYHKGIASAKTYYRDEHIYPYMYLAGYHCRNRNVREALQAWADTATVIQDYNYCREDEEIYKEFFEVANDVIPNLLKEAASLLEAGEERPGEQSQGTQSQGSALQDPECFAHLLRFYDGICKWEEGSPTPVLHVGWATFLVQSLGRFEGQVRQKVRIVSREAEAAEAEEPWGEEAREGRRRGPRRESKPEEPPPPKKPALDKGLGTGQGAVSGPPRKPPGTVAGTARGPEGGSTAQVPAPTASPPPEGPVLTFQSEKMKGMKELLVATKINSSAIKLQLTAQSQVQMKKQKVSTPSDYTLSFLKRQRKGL
GAA glycogen mod: qHTS Assay for Inhibitors and Activators of Human alpha-Glucosidase Cleavage of Glycogen | Lysosomal alpha-glucosidase (Homo sapiens), P10253 | recombinant GAA, glycogen substrate, Amplex Red glucose oxidase fluorescence | Potency, µM (highest dose often 76.4 µM), without a hit: at the highest dose activity change, negative = inhibition, hits mostly inhibitors | actives 0.38% (n = 300,000) | AID 2100, 2009;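 further: potency means the concentration at half of the fitted maximal effect; 0% = full enzyme reaction and -100% = no-enzyme basal signal; the screen sought inhibitors and activators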
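Recombinant enzyme (4 nM final) with compounds titrated up to 77 uM and bovine liver glycogen (30 ug) in citrate pH 5.0, 0.01% Tween-20, 37 C 40 min. Released glucose detected by Amplex Red/glucose oxidase (Ex 573/Em 610); AC50 from Hill fits.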
Menin-MLL FL inh: qHTS Assay for Inhibitors Targeting the Menin-MLL Interaction in MLL Related Leukemias: Competition With Fluorescein Labeled MLL-derived Peptide; Fluorescence polarization, fluorescein-MLL peptide displacement from menin; 290,000 tested, under 10 active; AID 1766, 2009; FP activity change, % at 61.4 µM; active means well fitted curve in the direction sought with a large enough effect in the polarisation, not every such curve was filed as active; inconclusive means small, poorly fitted or top-dose-only effect, or effect the other way, or a change in a side signal; inactive means no such curve, though single readings can be large or run the other way; the % refers to the polarisation; further: % of control where 0% means no effect
* hit, by the source's call; ? = inconclusive; . = no result shown; ! = a repeat was not active; [ ] = remark or other dose. Unless noted, the call rests on the fitted dose curve; in most records, active means well fitted curve in the direction sought with a large enough effect; inconclusive means small, poorly fitted or top-dose-only effect, or another doubt; inactive means no such curve, though single readings can be large; an effect the other way counts as inactive or inconclusive.

SMILES | GAA inh | CXXC DNA block | GAA spleen mod | Menin MLL FP TR | GAA glycogen mod | Menin-MLL FL inh
Cc1ccc2[nH]c(=O)c(-c3nc4ccccn4c3NCc3ccco3)cc2c1 | -6.0% | 44.1% | 4.4% | -2.7% | 31.6µM* | 1.0
O=C1CC(Nc2ccc3ccccc3c2)C(=O)N1Cc1ccccc1 (stereo not given) | -0.5% | -1.3% | -6.1% | ? | -12.0% | 4.2
N#Cc1ccc(-c2csc(NNC(=O)c3ccccc3)n2)cc1 | -8.1% | -16.6% | -3.1% | 20.9% | 28.2µM* | 2.1
CC1CCc2c(sc(NC(=O)c3cc4nc(-c5ccc(Cl)cc5)cc(C(F)(F)F)n4n3)c2C#N)C1 (stereo not given) | . | . | . | . | -11.1%[76.3 µM] | .
CC(C)c1cc(NC(=O)C(C)(C)C)cc(C(C)C)c1O | -9.6% | -9.5% | -3.4% | 0.2% | 31.6µM* | 3.3
COc1ccc(C(=O)O)cc1Nc1nc2ccc(C)cc2n2cnnc12 | . | . | . | . | -7.7%[76.3 µM] | .
NNc1nc(-c2ccccc2)cc(-c2ccccc2O)n1 | 1.8% | 8.3% | -5.8% | . | 11.2µM* | -5.8
Cc1cc(NC(=O)c2c(F)cccc2Cl)no1 | -3.9% | -3.3% | -6.4% | 1.8% | 4.3% | 2.7
O=C(Cn1cnc2sc(-c3ccccc3)cc2c1=O)NCc1ccco1 | -6.4% | 6.3% | -3.0% | 25.1µM* | 4.0% | 10.6
O=C(Nc1cc(S(=O)(=O)N2CCOCC2)ccc1N1CCCC1)c1cc(=O)[nH]c2ccccc12 | . | -13.3% | 10µM* | . | ? | -28.2
CCOc1ccc(-c2csc(-c3c(N)c(C(=O)c4ccc5c(c4)OCO5)n4ccccc34)n2)cc1 | . | . | . | . | -3.0%[76.3 µM] | .
CCN(CC)c1ccc(N=Cc2ccccc2[N+](=O)[O-])cc1 | 0.2% | 6.7% | -14.0% | 17.8µM* | 0.0% | 0.6
CCOC(=O)C1CCCN(C(=S)Nc2ccc(Nc3ccccc3)cc2)C1 (stereo not given) | -13.6% | -6.9% | -11.1% | ? | 39.8µM* | -2.2
CCN(CC)c1ccc(/C=N/Nc2nc(C)cc(C)n2)cc1 | . | 9.7% | 4.1% | . | 11.2µM* | -0.4
C=C(C)C(=O)OCCOC(=O)C(=C)C | . | . | 6.7% | 19.5% | . | -1.1
COc1ccc(-c2cc(C(=O)Oc3ccc(C#N)cc3)no2)cc1 | . | . | . | . | -0.6%[76.3 µM] | .
COCCn1c(=O)c(C)nc2cnc(Oc3cccc(Cl)c3)nc21 | . | . | -7.6% | -6.6% | . | 13.1
C/C(=N\NC(=O)CSCc1ccccc1Cl)c1cc(O)ccc1O | 2.2% | 1.8% | 2.0% | ? | 35.5µM* | -2.1
CN1CCc2c(sc3c2C(=O)NC(c2cccs2)N3)C1 (stereo not given) | ? | 19.7% | 5.9% | 28.2µM* | ? | ?
COc1ccc(S(=O)(=O)Nc2cc(S(=O)(=O)c3ccccc3)c(O)cc2C)cc1 | . | 11.5% | . | 10.0% | 0.8% | 65.0
Cc1ccc(CCNC(=O)CCCc2nnc3n(C)c(=O)c4sccc4n23)cc1 | . | . | . | . | 14.8%[76.3 µM] | .
CCOc1ccc(/C=C2/SC(=O)NC2=S)cc1 | -5.7% | -4.8% | -1.0% | ? | -20.4% | ?
Nc1cc(Cl)c(N)cc1Cl | -6.5% | 6.4% | 2.1% | 14.8% | 28.2µM* | 3.3
COc1cc2c3nnc(-c4ccc(F)cc4)c-3cn(Cc3ccccc3F)c2cc1OC | -5.2% | ? | -2.5% | -10.0% | 5.0% | ?
COCCNC(=S)NN=C1CCCCC1 | -7.3% | -5.0% | -0.3% | 5.3% | ? | -5.6
SMILES | GAA inh | CXXC DNA block | GAA spleen mod | Menin MLL FP TR | GAA glycogen mod | Menin-MLL FL inh
Cc1nc(NS(=O)(=O)c2ccccc2)sc1NC(=O)OC(C)C | 4.2% | -9.6% | -6.6% | . | 28µM* | 0.2
COc1cc(/C=N/N(C)C)cc(Br)c1O | . | 3.8% | -4.2% | . | 4.47µM* | 1.1
COCC1C2CC[C@H]3C(OCc4ccc(F)cc4C(F)(F)F)OC[C@]4(C)[C@H]3C2=C(CN4C(=O)OC(C)(C)C)[C@H](C)C1COC (stereo not given in full) | . | . | -13.8% | -6.4% | . | -1.2
O=C1CC(Nc2ccc(N3CCOCC3)cc2)C(=O)N1c1ccccc1 (stereo not given) | -6.0% | 1.3% | -2.1% | 8.4% | 15.7µM* | 8.7
O=C1Cc2ccccc2C(=O)N1OCc1ccc(Cl)cc1Cl | 4.2% | -15.0% | -3.6% | ? | 25.1µM* | 5.4
O=C(Nc1nc2c(s1)CN(Cc1ccccc1)CC2)c1cccc(S(=O)(=O)N2CCc3ccccc32)c1 | -6.5% | ? | -6.7% | 7.08µM* | ? | ?
Cc1nc(C(=O)N2CCc3c([nH]c4ccccc34)C2c2ccccn2)cs1 (stereo not given) | ? | -14.9% | -7.9% | 7.7% | 15.8µM* | -1.6
Cc1ccc(Nc2c(N)c(=O)oc3ccccc23)cc1 | -13.9% | 1.0% | 0.2% | -1.1% | 20µM* | 4.2
CC(C(=O)Nc1ccccc1F)N1CCN(C)CC1 (stereo not given) | . | -11.2% | . | -13.1% | -0.6% | 10.7
CCOc1ccc(NC(=O)CC2C(=O)N(c3ccc(F)cc3)C(=O)N2CCc2sccc2C)cc1 (stereo not given) | . | . | . | . | -3.3%[76.3 µM] | .
Cc1ccc(/C=N\Nc2nc3ccc(Cl)cc3[nH]2)o1 | 8.9% | -1.6% | 3.2% | ? | 6.26µM* | -0.2
Cc1cccc(Nc2nc(-c3ccc(O)cc3O)cs2)n1 | . | -0.3% | . | ? | 39.8µM* | -0.5
CC(=O)Nc1ccc(-c2csc(Nc3cccc(C)n3)n2)cc1 | 2.0% | -6.2% | -8.7% | ? | -2.2% | 0.5
c1ccc(CCn2nnnc2CN2CCc3ccccc32)cc1 | -1.7% | 13.5% | 2.0% | 0.8% | 31.6µM* | 0.0
COC1/C=C/OC2(C)Oc3c(C)c(O)c4c(O)c(c(/C=N/N5CCN(C)CC5)c(O)c4c3C2=O)NC(=O)/C(C)=C/C=C/C(C)C(O)C(C)C(O)C(C)C(OC(C)=O)C1C (stereo not given) | . | . | 8.4% | ? | . | 12.2
CCC(Cn1nnc2ccccc2c1=O)NC(=O)Nc1ccc(C)c(C)c1 (stereo not given) | . | . | . | . | -3.9%[76.3 µM] | .
Nc1c(N)c2ccccc2oc1=O | -13.4% | -7.4% | -4.9% | 8.2% | 7.08µM* | -1.5
Cc1ccc(-n2c(=O)c3sc4ccccc4c3n(C)c2=O)cc1F | . | . | . | . | 10.1%[76.3 µM] | .

Assay outcomes deposited in PubChem by National Center for Advancing Translational Sciences (NCATS).
